High-throughput results from PubChem.
Most compounds without a hit are left out; they make up all but 9.2% or so of the library.
SMN2 splice enh: qHTS Assay for Enhancers of SMN2 Splice Variant Expression. HEK293 SMN2-luciferase splicing reporter, luminescence, 30-36 h. Potency, µM (series often up to 46.1 µM), inactives show at the highest dose activity change, positive = activation, usual class: activators. 2.8% of 210,000 active. AID 1458, 2008; further: % of control where 0% means no effect; nearly all actives have a fitted effect of over 55% in size
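HEK293 cells carry an SMN2 […]–luciferase reporter in which exon 7 inclusion puts luciferase in frame. Cells were plated 10-12 h before compound addition, then incubated 30-36 h at 37C. ONE-Glo luminescence was read; sodium butyrate at 4.5 mM final served as control.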
ELG1 genotoxic: qHTS screen for small molecules that induce genotoxicity in human embryonic kidney (HEK293T) cells expressing luciferase-tagged ELG1 | Potency, µM (series often up to 46 µM), without a hit: at the highest dose activity change, positive = activation, most hits filed as activators | HEK293T ELG1-luciferase reporter, luminescence, 16 h | 1.3% of 330,000 active; further: % of control where 0% means no effect; nearly all actives have a fitted effect of over 60% in size
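Genotoxic stress is detected as increased luminescence from luciferase-tagged ELG1 in HEK293T cells, measured with ONE-Glo after a 16 hr treatment at 37 °C.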
NPC1 prom act: qHTS Assay for NPC1 Promoter Activators. Huh7 NPC1 promoter luciferase reporter, 24 h. Potency, µM (titrated, usually from 9.22 µM), inactives show top-dose activation, hits mostly activators. 2.4% of 320,000 active. AID 485313, 2010; further: % of control where 0% means no effect; nearly all actives have a fitted effect of over 60% in size
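Huh7 reporter cells (NPC1 promoter driving luciferase) are dosed with compound for 24 h at 37 °C, 5% CO2; luciferase detection reagent is then added and luminescence measured after 10 min at ambient temperature.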
Rab9 promoter act: qHTS Assay for Rab9 Promoter Activators. Huh7 Rab9 promoter-luciferase reporter, luminescence, 24 h. 2.8% of 320,000 active. Potency, µM (doses to about 9.22 µM), inactives show at the top dose activation, negative = inhibition, most hits filed as activators. AID 485297, 2010; further: % of control where 0% means no effect; nearly all actives have a fitted effect of over 60% in size
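Quantitative HTS format; Huh7 Rab9-luciferase reporter cells (1500/well) receive compound 2 h post-plating, incubate 24 h at 37 °C, then get luciferase reagent for 10 min before luminescence reading.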
FLuc counter: qHTS profiling assay for firefly luciferase inhibitor/activator using purifed enzyme and Km concentrations of substrates (counterscreen for miR-21 project). Luciferin 4-monooxygenase (Photinus pyralis), P08659. purified FLuc, Km substrates, luminescence inhibition. Potency, µM (titrated, usually from 57.5 µM), for inactives: at the top dose activity change, negative = inhibition, most hits filed as inhibitors. 6.9% of 360,000 active. AID 588342, 2011;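 further: plate controls were vehicle for no effect and reference inhibitor for full effect; nearly all actives have a fitted effect of over 55% in size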
Target sequence (P08659 whole entry, looked up): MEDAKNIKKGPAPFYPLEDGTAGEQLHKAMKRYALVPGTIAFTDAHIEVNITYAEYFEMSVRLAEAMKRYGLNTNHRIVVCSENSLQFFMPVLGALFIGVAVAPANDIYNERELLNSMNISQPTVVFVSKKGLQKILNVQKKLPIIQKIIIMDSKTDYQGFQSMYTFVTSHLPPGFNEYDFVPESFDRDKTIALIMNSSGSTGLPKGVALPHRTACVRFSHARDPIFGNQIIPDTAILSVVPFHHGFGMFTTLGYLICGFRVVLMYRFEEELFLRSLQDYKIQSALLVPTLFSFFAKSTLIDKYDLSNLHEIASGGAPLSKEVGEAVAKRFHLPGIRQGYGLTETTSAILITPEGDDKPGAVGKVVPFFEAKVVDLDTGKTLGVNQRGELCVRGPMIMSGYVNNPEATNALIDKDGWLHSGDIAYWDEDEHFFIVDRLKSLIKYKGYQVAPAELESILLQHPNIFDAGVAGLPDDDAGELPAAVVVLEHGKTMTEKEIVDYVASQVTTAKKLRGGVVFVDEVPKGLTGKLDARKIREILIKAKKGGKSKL
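Biochemical qHTS of compounds, final roughly 60 µM downward over six points, against 10 nM purified firefly luciferase using Km concentrations of substrates (10 uM D-luciferin, 10 uM ATP) in Tris acetate pH 7.5 buffer; luminescence output.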
ELG1 repair inh: qHTS screen for small molecules that inhibit ELG1-dependent DNA repair in human embryonic kidney (HEK293T) cells expressing luciferase-tagged ELG1; 2.3% of 330,000 active; Potency, µM (titrated, usually from 46.1 µM), for the others: at the highest dose activity change, negative = inhibition, usual class: inhibitors; HEK293T ELG1-luciferase reporter, luminescence, 16 h; DNA damage induced by 5-fluorouridine; further: on the % scale 0 is the no-effect control and ±100 the full control effect; nearly all actives have a fitted effect of over 55% in size
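Reporter activity after DNA damage by 5-fluorouridine is monitored. Compound-treated cells incubate 16 hr at 37 °C, then ONE-Glo is added for 30 min before luminescence reading.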
Numbers without * were called inactive; ? = inconclusive; nt = not tested or not shown; [ ] = another dose, or the depositor's remark. The call rests on the fitted dose curve; in most records, active means well fitted curve in the direction sought with a large enough effect; inconclusive means small, poorly fitted or top-dose-only effect, or another doubt; inactive means no such curve, though single readings can be large; an effect the other way counts as inactive or inconclusive. Potency means the concentration at half of the fitted maximal effect.

SMILES | SMN2 splice enh | ELG1 genotoxic | NPC1 prom act | Rab9 promoter act | FLuc counter | ELG1 repair inh
COc1ccccc1C(=O)N(C)c1nnc(-c2ccccc2)s1 | nt | 4.6% | 3.55µM* | ? | 19µM* | ?
Cc1ccc(-n2nc3ccc(NC(=O)C(C)C)cc3n2)cc1 | 2.24µM* | 1.16µM* | 0.355µM* | 0.355µM* | 0.953µM* | ?
CCOc1ccc(OCC)c(NC(=O)c2ccc(-c3ccccc3)s2)c1 | 3.9% | nt | nt | nt | 2.5% | nt
COC(=O)c1cccc(COC(=O)c2ccc(N(C)C)cc2)c1 | ? | 3.4% | 25.4% | ? | ? | ?
COc1ccc(NC(=O)c2cc(-c3ccco3)nc3ccccc23)cc1S(=O)(=O)N1CCOCC1 | nt | -3.8% | 0.3% | 0.9% | ? | 10.3µM*
CC(C)c1ccc(S(=O)(=O)c2cnc(SCC(=O)Nc3ccc4c(c3)OCCO4)[nH]c2=O)cc1 | 3.7% | nt | nt | nt | 10.7µM* | nt
C[C@H]1C[C@@H]2[C@@H]([C@@H](O)C[C@@]3(C)[C@H]2CC[C@]3(O)C(=O)CO)[C@@]2(C)C=CC(=O)C=C12 | 8.2%[20.6 µM] | nt | nt | nt | nt | nt
CC(=O)Nc1ccc(NS(=O)(=O)c2c(C)nc3sccn3c2=O)cc1 | nt | nt | nt | nt | -0.3% | nt
COC(=O)c1c(-c2ccc(Cl)cc2)noc1N1CCN(c2ccc(OC)cc2)CC1 | nt | nt | nt | nt | -2.5% | nt
CN1CCN(c2ncnc3c2cnn3-c2ccc(Cl)cc2)CC1 | 0.4% | ? | ? | 0.398µM* | 0.953µM* | ?
C=CCn1cnc2c(c1=O)c1nc3ccccc3nc1n2/N=C/c1ccccn1 | -11.0% | -9.5% | -0.5% | -5.4% | -8.4% | 11.6µM*
O=C(O)c1cc(-c2cccs2)nc2ccc(Br)cc12 | nt | -1.2% | 1.5% | 2.5% | 19µM* | -6.3%
CC(=O)NNC(=O)CCn1c2c(c3ccccc31)CCCC2 | nt | -5.3% | -0.8% | -6.1% | 0.5% | -7.6%
C/C(=N\Nc1nc2c(s1)CCCC2)c1ccc(Cl)cc1 | -21.9% | ? | -1.7% | 18.9% | 19µM* | ?
O=C(c1cc(-c2ccccn2)nc2c(Cl)cccc12)N1CCN(S(=O)(=O)c2ccccc2)CC1 | -3.0% | -4.7% | 0.5% | 1.2% | -5.0% | 18.4µM*
c1ccc(C2=NNC(=NC3CC3)SC2)cc1 | 2.51µM* | ? | ? | 0.112µM* | 1.35µM* | ?
Cc1ccc(NC(=O)COc2ccc(-c3nn(C)c(=O)c4ccccc34)cc2)c(C)c1 | -4.6% | nt | nt | nt | -2.4% | nt
CSc1ccccc1NC(=O)COC(=O)Cc1ccsc1 | nt | 0.1% | nt | nt | nt | -1.6%
COc1cccc(CN(C)C(=O)c2ccc(COc3ccc(Cl)cc3)cc2)c1OC | nt | ? | ? | 29.5% | 13.5µM* | ?
CCN(CC)CCCNC(=O)CSc1nc2nc(C)c(Cc3ccccc3C)c(C)n2n1 | 6.8% | nt | nt | nt | -0.6% | nt
COc1ccc(Cl)cc1NC(=O)CN1c2ccccc2S(=O)(=O)c2ccccc21 | nt | nt | nt | nt | -2.8% | nt
O=C(CNC(=O)c1ccccc1)OCc1nc2ccccc2s1 | nt | ? | 8.0% | 6.8% | 9.53µM* | ?
Cc1c(C(=O)NCc2ccco2)sc2nc(-c3ccccc3)cn12 | 11.1% | ? | ? | ? | 16.9µM* | ?
COc1ccc(OCC(=O)N2CCN(C(=O)c3ccc(OC)c(OC)c3)CC2)cc1 | -2.7% | nt | nt | nt | ? | nt
CCc1ccc(/C=C2/SC(=S)N(CCC(=O)Nc3cccc(C(=O)O)c3)C2=O)cc1 | nt | ? | ? | 25.2% | 2.13µM* | ?
SMILES | SMN2 splice enh | ELG1 genotoxic | NPC1 prom act | Rab9 promoter act | FLuc counter | ELG1 repair inh
Cc1ccc2nc(C)c(CN3CCN(c4ccc([N+](=O)[O-])cc4Cl)CC3)n2c1 | nt | -19.2% | -29.4% | -34.9% | 1.4% | 2.31µM*
COC(=O)[C@@H]1[C@@H](C)N(CCc2cc(OC)c(OC)c(OC)c2)C(=O)N[C@H]1c1ccccc1 | -1.9%[9.22 µM] | nt | nt | nt | nt | nt
CCOc1ccc2cc(-c3nnc(Nc4ccc(C)cc4)s3)c(=O)oc2c1 | -4.4% | nt | nt | nt | -0.2% | nt
O=C(Nc1nnc(SCc2ccc(F)cc2)s1)c1ccco1 | ? | 6.1% | 0.4% | 0.2% | -11.4% | 18.0%
COc1ccc(OC)c(NC(=O)C23CCC(C)(C(=O)C2)C3(C)C)c1 (stereo unspecified) | 2.0% | 0.4% | 0.3% | 1.2% | -1.6% | -1.3%
O=C(Cc1ccc(F)cc1)Nc1nnc(SCC(=O)NC2CCCC2)s1 | 3.5% | ? | -3.0% | -9.7% | -1.8% | -4.2%
O=C1CCC(C(=O)N2CCCCO2)CN1CCc1ccccc1 (stereo unspecified) | nt | ? | ? | ? | 16.9µM* | ?
COc1ccc(C(=O)N2N=C(c3ccc(NS(C)(=O)=O)cc3)CC2c2cccs2)cc1 (stereo unspecified) | nt | -5.7% | -3.7% | 1.1% | -1.7% | 18.3µM*
O=C(CN(c1cccc(Cl)c1)S(=O)(=O)c1ccc(Cl)cc1)NCc1ccccn1 | nt | -10.9% | -3.9% | 0.2% | 4.4% | ?
Cc1ccc(NS(=O)(=O)c2cccc(C(=O)Nc3cc(C)on3)c2)cc1 | -34.0% | -3.5% | -2.2% | -4.6% | -1.2% | 20.6µM*
COC(=O)c1ccc2c(c1)NC(=O)CS2 | 2.7% | -1.0% | -5.6% | -5.2% | -1.6% | 4.3%
COc1ccc(OC)c(NC(=O)c2c(NCc3cccs3)sc3c2CCCCC3)c1 | nt | nt | nt | nt | -17.5% | nt
O=C(/C=C/c1ccccc1)NCC(=O)N/N=C/c1ccco1 | nt | 17.3% | -4.6% | 3.5% | 1.2% | 1.0%
O=C(CN1CCC(c2nc3ccccc3s2)CC1)N1CCCCC1 | -31.7% | -0.6% | -4.6% | -1.9% | -10.0% | ?
CCCCOc1ccc(C(=O)N/C(=C/C=C/c2ccccc2)C(=O)O)cc1 | 5.2% | 3.6% | -0.2% | -2.2% | 15.1µM* | 15.3%
CC(C)NC(=O)CCc1nnc(Cc2cccc(C(F)(F)F)c2)o1 | nt | ? | ? | ? | 15.1µM* | ?
Cc1ccc(S(=O)(=O)N2CCCC(C(=O)N3CCCc4ccccc43)C2)cc1 (stereo unspecified) | nt | -6.3% | -1.0% | -1.7% | -0.9% | -11.0%
Cc1nn(CC(=O)OCC(=O)c2ccc(OC(F)F)cc2)c(C)c1[N+](=O)[O-] | nt | -0.3% | -4.6% | -2.8% | 5.0% | ?
CCOc1ccc(NC(=O)CN(C)C(=O)c2cn(-c3ccccc3)nc2-c2cccs2)cc1OCC | nt | -9.8% | -3.5% | -0.6% | ? | 20.6µM*
Oc1ccc(N=Nc2ccc(Br)cc2)c(O)c1 | nt | ? | ? | ? | 4.78µM* | ?
